Experimental findings from ChEMBL document CHEMBL3988442, “University of Dundee, Small-Polar-MMV Screening Library” (2021) are described below.

About 13,000 (27%) of roughly 48,000 compounds showed an effect of 50% or more. Some of the results follow.

In this experiment the test system is Wolbachia pipientis. Description: Anti-Wolbachia Cell-Based Screen. Format: functional. Also on record: scale not given: in the data most compounds retested in dose-response had high values. Conditions: 5 µM.
Turning to `COCC(=O)N1CCN(C(=O)c2cccs2)C[C@H]1C(=O)OC`, the “Percent Effect” value is recorded as -7.618%. As to `CCN(CC)[C@H]1C[C@@H](Cc2cc(CO)on2)C1(C)C`, the “Percent Effect” value is -1.281%. For `CC(=O)NCCC1CCCCN1S(=O)(=O)c1cccc(Cl)c1` (configuration not stated) the value was 153.7%; for `O=C(O)C1(Oc2cccc(F)c2)CCN(C2CCOCC2)CC1`, 114%; for `Cc1nc(CN2CCc3ncnc(-c4ccsc4)c3CC2)cs1.O=C(O)C(F)(F)F`, -15.15%. With `CCC(C(=O)N1CCCN(CCN(C)C)CC1)N1CCCC1=O` (configuration not stated), the “Percent Effect” value is -2.353%.

As for `CCN(CC(F)(F)F)C(=O)C1CCCN(Cc2cscn2)C1` (configuration not stated), the “Percent Effect” value is listed as 6.1%.

As for `CN(Cc1cccnc1)C[C@H]1CC[C@@H](Cc2ccc3c(cnn3C)c2)O1`, the “Percent Effect” value amounted to -1.235%. As for `O=C1CCCN1CC1CCCCN1C(=O)Nc1cccnc1` (configuration not stated), the “Percent Effect” value is given as 2.863%.

For the compound `CN1Cc2ccccc2CC2(CCN(C(=O)[C@H]3CCCO3)CC2)C1=O`, the “Percent Effect” value is -50.23%. In the case of `CCn1nc(C)c2ncnc(N(C)C)c21`, the “Percent Effect” value is 100.5%. Turning to `Cn1ncc2c(NCCCOc3cccnc3)nc(C3CCCC3)nc21`, the “Percent Effect” value is given as 15.74%. As to `Cc1ccc2c(c1)C(NCc1nnc3n1CCCCC3)CCCO2` (configuration not stated), the “Percent Effect” value was found to be -29.11%. For `CCN(CC)c1nc2sc(C(=O)NC(C)(C)C(=O)OC)cc2s1` the value was 3.402%; for `O=C(O)C(F)(F)F.O=C(c1ccncc1F)N1CCc2ncnc(C3CC3)c2CC1`, 13.05%. For `CC(C)Oc1ccccc1OCCN1C(=O)CCNC1=O` the value was 102.7%. As for `c1cc(C2CCN(c3cnccn3)CC2)ccn1`, the “Percent Effect” value is reported as 108.9%. In the case of `Cc1cnc(NC(=O)c2ccc(-n3ncc(C#N)c3N)cc2)s1`, the “Percent Effect” value was determined as -16.88%. As to `Cc1cc(C(=O)NCC(c2ccsc2)N(C)C)no1` (configuration not stated), the “Percent Effect” value amounted to 113.7%. With `Fc1ccc(CN2CCO[C@H]3[C@H](OCC4CCCC4)CC[C@@H]32)cc1.O=C(O)C(F)(F)F`, the “Percent Effect” value is on record as 109%.

In the case of `Cc1noc(C2CN(Cc3ccc4c(c3)CCO4)C2)n1.O=C(O)C(=O)O`, the “Percent Effect” value is 22.63%. For `CCc1nnc2n1CCN(C(=O)c1ccc3nc(C)c(C)nc3c1)C2` the value was 6.266%; for `CCN1CC(CN(C)Cc2nc(-c3ccoc3)oc2C)CC1=O` (configuration not stated), 101.6%. Consider `CCn1ccnc1CN1CCN(Cc2ccccn2)CC1C` (configuration not stated), for which the “Percent Effect” value was -25.03%. On to `NC(=O)CC1CCN(S(=O)(=O)N2CCCC2c2ccco2)CC1` (configuration not stated), for which the “Percent Effect” value was -25.34%.

With `COc1c(C2CCCN2C(=O)c2ccco2)c(C)nn1C` (configuration not stated), the “Percent Effect” value came out at -0.9591%. As to `CC(C)C(NC(=O)Nc1cnn(CC(N)=O)c1)c1ccc(Cl)cc1` (configuration not stated), the “Percent Effect” value is listed as 4.509%.

`O=C(Cn1ccc2ccccc21)Nc1cc(N2CCOCC2)ncn1`: the “Percent Effect” value is -11.42%. For `CC(C)(C)C(=O)NCCC(=O)NS(=O)(=O)c1cccc(C#N)c1`, the “Percent Effect” value is reported as -5.738%. Take `COc1ccccc1CN1CC[C@H]2C[C@H](C(=O)N3CCCC3)O[C@H]2C1.O=C(O)C(F)(F)F`: the “Percent Effect” value was -2.148%.

`Cc1ccc(CN2CCOCS2(=O)=O)cc1F`: the “Percent Effect” value worked out at 130.8%.

As to `CCSc1nsc(NC(=O)COc2ccc3c(c2)OCO3)n1`, the “Percent Effect” value is given as 106.2%. Turning to `Cc1nc(CN2CCCC(N(C)Cc3cscn3)C2)no1` (configuration not stated), the “Percent Effect” value is 2.968%. In the case of `CC1CCC2(CC1)Nc1ccccc1CO2` (configuration not stated), the “Percent Effect” value was determined as 93.91%. On to `CCn1cc(C(=O)NCc2cccnc2N(C)Cc2ccccc2)cn1`, for which the “Percent Effect” value is reported as 2.697%. `CCCNC(=O)CNC(=O)CC1CCCc2cc(OC)ccc21` (configuration not stated): the “Percent Effect” value is reported as -20.04%.

In the case of `Cc1cccc(N2CC[C@H]3[C@H](CO[C@@H]3CN(C)Cc3ccco3)C2)n1.O=C(O)C(F)(F)F.O=C(O)C(F)(F)F`, the “Percent Effect” value came out at 52.12%.

Turning to `Clc1ccc(CN2CCOC[C@H](Oc3cccnc3)C2)cc1`, the “Percent Effect” value came out at -8.51%. In the case of `Cc1cccc(S(=O)(=O)N2Cc3nccn3CC(CN(C)C)C2)c1` (configuration not stated), the “Percent Effect” value was determined as 117.9%. As to `CN(C)CCNC(=O)c1cc2n(n1)CCN(C(=O)c1ccc[nH]1)C2`, the “Percent Effect” value is given as -27.47%. On to `NC1CCN(c2nccn3c(=O)[nH]nc23)CC1`, for which the “Percent Effect” value is listed as 124.1%.

Take `O=C(NCCc1cccs1)N1CCCC1CCCO` (configuration not stated): the “Percent Effect” value is given as -4.53%. With `Cc1cc(CN(C)Cc2ccccc2N2CCCCC2)n[nH]1` the figure was 185.5%.

For `CCN(CC)CCNC(=O)c1ccn(COc2cc(C)cc(C)c2)n1`, the “Percent Effect” value is given as 5.075%.

For the compound `CCNC(=O)CNS(=O)(=O)Cc1cc(-c2ccccc2)no1`, the “Percent Effect” value is -10.1%. For the compound `CCc1nc2n(n1)CC(NCc1noc(-c3ccc(C)cc3)n1)CC2` (configuration not stated), the “Percent Effect” value was determined as 89.35%. Take `O=C(NCc1ccco1)[C@@]12CCO[C@@H]1CCN(Cc1ccccn1)C2.O=C(O)C(F)(F)F.O=C(O)C(F)(F)F`: the “Percent Effect” value is listed as -8.079%.

As to `Cc1cc(Cn2cc(C#N)c(=O)c3ccccc32)no1`, the “Percent Effect” value is recorded as 6.304%. On to `CS(=O)(=O)Cc1cccc(C(=O)NCC2Cc3ccccc3O2)c1` (configuration not stated), for which the “Percent Effect” value is -6.812%. `CC1CCN(S(=O)(=O)N2CCn3cccc3C2C)CC1` (configuration not stated): the “Percent Effect” value is on record as -8.051%.

As to `Cc1cccc(CN2Cc3[nH]nc(COc4cccnc4)c3C2)n1.O=C(O)C(F)(F)F.O=C(O)C(F)(F)F.O=C(O)C(F)(F)F`, the “Percent Effect” value is given as 3.508%. In the case of `CC(C)N1CCC(Cc2cc(-c3ccccc3C(=O)O)ncn2)CC1`, the “Percent Effect” value is listed as -18.63%.
